# Source: PubChem BioAssay (EPA / NIEHS)
# Several values for one entry are separate records, joined by “and”; a condition that tells them apart may be missing. Identical values can stand only once. Inconclusive results are not listed. The source holds several records for some structures; these can differ, active in one and inactive in another. Activity calls are given as the source filed them. Rule for the calls: active = hit-call score of the fitted dose curve at least 0.9, where 1 is the maximum; inconclusive = response in the unintended direction; inactive = score below 0.9.
# Assays:
# [1] = target: Cytochrome P450 2C19 (Homo sapiens) (UniProt P33261); assay: NVS_ADME_hCYP2C19: NovaScreen (NVS) CYP450-related Enzyme Activity (ADME) Assay for human CYP2C19 (AID 2283113);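 for AC50: potency for inhibition seen as loss of fluorescent signal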
# Method in brief: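 Cell-free recombinant human CYP2C19 from insect cells, fluorescent substrate; activity read by fluorescence intensity 1 h after dosing. Primary screen in duplicate at 10 uM; actives retested in concentration series. Signal loss versus acetonitrile negative control.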
# [2] = target: human CYP2C9, CYP2C9 (gene 1559) (UniProt P11712); assay: NVS_ADME_hCYP2C9: NovaScreen (NVS) CYP450-related Enzyme Activity (ADME) Assay for human CYP2C9 (AID 2283108)
# human CYP2C9, CYP2C9 (gene 1559), sequence (P11712 whole entry, looked up): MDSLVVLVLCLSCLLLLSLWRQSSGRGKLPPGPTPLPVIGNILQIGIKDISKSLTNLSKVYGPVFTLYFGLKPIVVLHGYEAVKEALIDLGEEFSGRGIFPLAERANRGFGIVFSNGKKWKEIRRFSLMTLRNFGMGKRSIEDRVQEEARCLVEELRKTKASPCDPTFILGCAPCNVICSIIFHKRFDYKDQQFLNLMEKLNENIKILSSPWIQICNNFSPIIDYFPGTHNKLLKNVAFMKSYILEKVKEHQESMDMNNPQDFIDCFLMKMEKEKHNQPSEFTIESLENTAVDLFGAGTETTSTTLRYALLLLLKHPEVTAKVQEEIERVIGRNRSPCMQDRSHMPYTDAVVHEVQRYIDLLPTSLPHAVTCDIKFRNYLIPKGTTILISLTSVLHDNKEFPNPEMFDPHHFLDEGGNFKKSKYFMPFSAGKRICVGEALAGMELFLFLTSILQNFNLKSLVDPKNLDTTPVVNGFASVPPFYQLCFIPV
# Method in brief: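 Fluorescence readout of CYP2C9 activity (SF9-expressed human enzyme) at 0.75 h. The primary screen used 10 uM in duplicate, with concentration-response follow-up for actives; acetonitrile was the negative control.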
# [3] = target: human AKT serine/threonine Kinase 1 (AKT1), AKT1 (gene 207) (UniProt P31749); assay: NVS_ENZ_hAKT1: NovaScreen (NVS) Enzymatic Assay for human AKT serine/threonine Kinase 1 (AKT1) (AID 2283138)
# human AKT serine/threonine Kinase 1 (AKT1), AKT1 (gene 207), sequence (P31749 whole entry, looked up): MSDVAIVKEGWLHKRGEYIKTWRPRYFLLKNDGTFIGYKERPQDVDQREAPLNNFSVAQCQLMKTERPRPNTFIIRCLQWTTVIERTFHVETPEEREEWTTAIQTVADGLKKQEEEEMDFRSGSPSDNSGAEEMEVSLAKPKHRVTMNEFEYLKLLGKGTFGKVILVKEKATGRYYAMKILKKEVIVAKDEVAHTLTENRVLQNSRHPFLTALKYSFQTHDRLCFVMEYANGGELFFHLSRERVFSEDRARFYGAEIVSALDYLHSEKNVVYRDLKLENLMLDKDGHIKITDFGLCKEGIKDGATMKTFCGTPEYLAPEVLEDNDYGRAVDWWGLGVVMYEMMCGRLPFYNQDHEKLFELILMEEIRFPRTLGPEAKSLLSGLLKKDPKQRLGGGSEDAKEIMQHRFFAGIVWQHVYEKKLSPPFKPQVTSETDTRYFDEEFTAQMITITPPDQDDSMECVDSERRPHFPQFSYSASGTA
# Method in brief: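 Compounds were first tested in duplicate at 25 uM, and those passing a threshold such as 30% inhibition were run in concentration-response to a maximum of 50 uM. Enzyme activity was measured after 1 h by fluorescence following substrate/product mobility-shift separation.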
# [4] = target: human Caspase 4 (CASP4), CASP4 (gene 837) (UniProt P49662); assay: NVS_ENZ_hCASP4: NovaScreen (NVS) Enzymatic Assay for human Caspase 4 (CASP4) (AID 2283143)
# human Caspase 4 (CASP4), CASP4 (gene 837), sequence (P49662 whole entry, looked up): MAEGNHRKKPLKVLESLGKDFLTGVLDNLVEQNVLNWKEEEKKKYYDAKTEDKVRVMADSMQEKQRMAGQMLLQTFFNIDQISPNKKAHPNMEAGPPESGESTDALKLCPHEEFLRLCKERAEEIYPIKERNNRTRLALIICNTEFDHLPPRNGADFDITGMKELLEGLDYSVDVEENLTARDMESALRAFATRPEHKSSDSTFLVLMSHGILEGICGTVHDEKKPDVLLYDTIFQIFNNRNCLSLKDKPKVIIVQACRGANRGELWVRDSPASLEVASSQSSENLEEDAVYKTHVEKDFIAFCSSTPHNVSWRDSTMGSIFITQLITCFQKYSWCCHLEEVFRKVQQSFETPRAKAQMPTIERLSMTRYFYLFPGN
# Method in brief: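 Compounds were first tested in duplicate at 25 uM, and hits were titrated singly to a 50 uM maximum. Recombinant protease from E. coli was read by fluorescence 2 h post-dose, and activity loss was fitted against the DMSO baseline.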
# [5] = target: human Dual Specificity Protein Phosphatase 3 (DUSP3), DUSP3 (gene 1845) (UniProt P51452); assay: NVS_ENZ_hDUSP3: NovaScreen (NVS) Enzymatic Assay for human Dual Specificity Protein Phosphatase 3 (DUSP3) (AID 2283152);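 note: phosphatase activity of recombinant human DUSP3 on a fluorogenic substrate without cells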
# human Dual Specificity Protein Phosphatase 3 (DUSP3), DUSP3 (gene 1845), sequence (P51452 whole entry, looked up): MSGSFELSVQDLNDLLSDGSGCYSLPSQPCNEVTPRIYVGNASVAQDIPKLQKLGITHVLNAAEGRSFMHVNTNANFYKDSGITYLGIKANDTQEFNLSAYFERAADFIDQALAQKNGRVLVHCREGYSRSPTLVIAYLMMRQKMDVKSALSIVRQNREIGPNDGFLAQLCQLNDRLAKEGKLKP
# Method in brief: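 Cell-free fluorescence-intensity enzyme activity assay with recombinant protein and substrate; loss of signal fitted relative to DMSO baseline. Primary screen in duplicate at 25 uM, actives then run in concentration series; measured 0 h after dosing.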
# [6] = target: Cytochrome P450 3A4 (Homo sapiens) (UniProt P08684); assay: NVS_ADME_hCYP3A4: NovaScreen (NVS) CYP450-related Enzyme Activity (ADME) Assay for human CYP3A4 (AID 2283110)
# Cytochrome P450 3A4 (Homo sapiens), sequence (P08684 whole entry, looked up): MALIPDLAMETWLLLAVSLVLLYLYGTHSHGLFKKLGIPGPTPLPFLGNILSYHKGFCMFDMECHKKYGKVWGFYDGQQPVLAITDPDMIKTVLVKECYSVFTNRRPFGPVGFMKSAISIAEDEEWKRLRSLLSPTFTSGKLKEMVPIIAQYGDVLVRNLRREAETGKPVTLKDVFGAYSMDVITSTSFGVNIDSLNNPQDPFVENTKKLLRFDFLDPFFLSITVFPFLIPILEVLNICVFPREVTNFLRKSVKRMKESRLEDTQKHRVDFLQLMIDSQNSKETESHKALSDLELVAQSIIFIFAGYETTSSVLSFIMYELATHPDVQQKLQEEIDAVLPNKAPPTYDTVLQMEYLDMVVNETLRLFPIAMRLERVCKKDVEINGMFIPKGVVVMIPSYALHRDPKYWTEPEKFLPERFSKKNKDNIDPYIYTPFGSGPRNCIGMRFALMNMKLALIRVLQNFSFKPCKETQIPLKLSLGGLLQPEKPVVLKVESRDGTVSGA
# Method in brief: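 Compounds screened in duplicate at 10 uM, with follow-up concentration-response for actives, against insect-cell-expressed recombinant enzyme. Activity read by fluorescence 0.33 h after dosing; loss of signal versus acetonitrile control indicates inhibition.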
# [7] = target: human Caspase 5 (CASP5), CASP5 (gene 838) (UniProt P51878); assay: NVS_ENZ_hCASP5: NovaScreen (NVS) Enzymatic Assay for human Caspase 5 (CASP5) (AID 2283137)
# human Caspase 5 (CASP5), CASP5 (gene 838), sequence (P51878 whole entry, looked up): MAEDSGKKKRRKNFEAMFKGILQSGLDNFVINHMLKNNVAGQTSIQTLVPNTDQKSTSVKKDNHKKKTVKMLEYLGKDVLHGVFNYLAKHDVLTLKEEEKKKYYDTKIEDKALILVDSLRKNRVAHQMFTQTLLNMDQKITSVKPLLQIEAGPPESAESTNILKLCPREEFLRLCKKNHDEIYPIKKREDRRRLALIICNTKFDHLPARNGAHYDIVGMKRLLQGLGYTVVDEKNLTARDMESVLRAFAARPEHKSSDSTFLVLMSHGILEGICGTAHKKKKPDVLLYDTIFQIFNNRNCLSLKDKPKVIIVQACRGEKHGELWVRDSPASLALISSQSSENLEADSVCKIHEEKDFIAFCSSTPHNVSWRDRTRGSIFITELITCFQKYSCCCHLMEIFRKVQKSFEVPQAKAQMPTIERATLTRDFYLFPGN
# Method in brief: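 Chemicals were first tested in duplicate at 25 uM against recombinant caspase 5 from E. coli. Activity was read by fluorescence intensity 2 hours after dosing. Those passing a preset inhibition threshold were retested in singleton concentration-response up to 50 uM.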
# [8] = target: human Beta-secretase (BACE), BACE1 (gene 23621) (UniProt P56817); assay: NVS_ENZ_hBACE: NovaScreen (NVS) Enzymatic Assay for human Beta-secretase (BACE) (AID 2283140);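 note: hits are inhibitors that reduce fluorescent substrate signal versus DMSO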
# human Beta-secretase (BACE), BACE1 (gene 23621), sequence (P56817 whole entry, looked up): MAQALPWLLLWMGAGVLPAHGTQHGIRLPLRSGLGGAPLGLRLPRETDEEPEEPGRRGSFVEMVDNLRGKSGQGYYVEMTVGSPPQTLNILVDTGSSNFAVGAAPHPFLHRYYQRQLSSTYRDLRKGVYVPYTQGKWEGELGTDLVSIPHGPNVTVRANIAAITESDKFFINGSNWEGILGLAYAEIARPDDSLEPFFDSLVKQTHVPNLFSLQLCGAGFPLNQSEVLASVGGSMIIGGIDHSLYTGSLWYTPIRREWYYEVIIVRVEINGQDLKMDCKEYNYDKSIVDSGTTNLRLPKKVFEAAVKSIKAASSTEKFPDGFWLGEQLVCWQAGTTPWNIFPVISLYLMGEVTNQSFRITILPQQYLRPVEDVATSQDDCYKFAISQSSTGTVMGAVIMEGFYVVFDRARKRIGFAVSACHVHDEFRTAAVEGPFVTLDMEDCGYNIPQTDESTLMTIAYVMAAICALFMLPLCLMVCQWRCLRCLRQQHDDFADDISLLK
# Method in brief: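 Fluorescence intensity read-out of protease activity defines this endpoint; signal loss relative to DMSO baseline marks inhibition. Recombinant enzyme from SF9 cells, cell-free format, 1 h exposure. Single-concentration duplicate screen (25 uM) precedes concentration-series follow-up.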
# [9] = target: Caspase-3 (Homo sapiens) (UniProt P42574); assay: NVS_ENZ_hCASP3: NovaScreen (NVS) Enzymatic Assay for human Caspase 3 (CASP3) (AID 2283139)
# Caspase-3 (Homo sapiens), sequence (P42574 whole entry, looked up): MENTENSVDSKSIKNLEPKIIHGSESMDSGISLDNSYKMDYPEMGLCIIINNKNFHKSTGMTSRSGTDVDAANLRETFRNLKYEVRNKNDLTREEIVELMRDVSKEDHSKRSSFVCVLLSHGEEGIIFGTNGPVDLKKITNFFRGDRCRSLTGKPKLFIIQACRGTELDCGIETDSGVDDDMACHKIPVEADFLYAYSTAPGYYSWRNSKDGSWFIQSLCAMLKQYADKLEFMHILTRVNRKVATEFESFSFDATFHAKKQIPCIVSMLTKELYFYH
# Method in brief: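 Single-concentration screening at 25 uM in duplicate, with concentration-response follow-up to a 50 uM maximum for chemicals passing the threshold. Caspase-3 (human, E. coli-expressed) activity was read as substrate fluorescence after 1 h, with loss of signal relative to DMSO.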
# [10] = target: human Casein Kinase 1-delta (CK1D), CSNK1D (gene 1453) (UniProt P48730); assay: NVS_ENZ_hCK1D: NovaScreen (NVS) Enzymatic Assay for human Casein Kinase 1-delta (CK1D) (AID 2283148)
# human Casein Kinase 1-delta (CK1D), CSNK1D (gene 1453), sequence (P48730 whole entry, looked up): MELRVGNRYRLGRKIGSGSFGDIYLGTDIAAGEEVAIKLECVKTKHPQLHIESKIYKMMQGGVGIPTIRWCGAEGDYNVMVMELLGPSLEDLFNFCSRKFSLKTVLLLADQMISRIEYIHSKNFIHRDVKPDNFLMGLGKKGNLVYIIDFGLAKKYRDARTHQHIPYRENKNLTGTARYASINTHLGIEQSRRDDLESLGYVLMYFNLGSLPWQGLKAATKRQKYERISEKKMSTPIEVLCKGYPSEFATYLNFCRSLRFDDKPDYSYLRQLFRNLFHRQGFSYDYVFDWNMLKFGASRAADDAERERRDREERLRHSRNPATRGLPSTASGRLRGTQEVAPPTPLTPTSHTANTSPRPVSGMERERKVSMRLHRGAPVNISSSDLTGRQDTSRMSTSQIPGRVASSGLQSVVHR
# Method in brief: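 Recombinant human CK1-delta, cell-free; fluorescent substrate with electrophoretic mobility-shift separation of product, read 1 h after dosing. Single 25 uM duplicate screen, then concentration-response up to 50 uM; loss of signal vs DMSO.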
# [11] = target: human Colony Stimulating Factor 1 Receptor (CSF1R), CSF1R (gene 1436) (UniProt P07333); assay: NVS_ENZ_hCSF1R: NovaScreen (NVS) Enzymatic Assay for human Colony Stimulating Factor 1 Receptor (CSF1R) (AID 2283150)
# Method in brief: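 Compounds screened in duplicate at 25 uM, then concentration-response (top 50 uM) for those passing threshold such as 30% inhibition; recombinant CSF1R activity measured 1 h post-dosing via fluorescent substrate/product mobility-shift separation, loss of signal versus DMSO.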
# [12] = target: rat CYP2A2, Cyp2a2 (gene 24895) (UniProt P15149); assay: NVS_ADME_rCYP2A2: NovaScreen (NVS) CYP450-related Enzyme Activity (ADME) Assay for rat CYP2A2 (AID 2283116)
# rat CYP2A2, Cyp2a2 (gene 24895), sequence (P15149 whole entry, looked up): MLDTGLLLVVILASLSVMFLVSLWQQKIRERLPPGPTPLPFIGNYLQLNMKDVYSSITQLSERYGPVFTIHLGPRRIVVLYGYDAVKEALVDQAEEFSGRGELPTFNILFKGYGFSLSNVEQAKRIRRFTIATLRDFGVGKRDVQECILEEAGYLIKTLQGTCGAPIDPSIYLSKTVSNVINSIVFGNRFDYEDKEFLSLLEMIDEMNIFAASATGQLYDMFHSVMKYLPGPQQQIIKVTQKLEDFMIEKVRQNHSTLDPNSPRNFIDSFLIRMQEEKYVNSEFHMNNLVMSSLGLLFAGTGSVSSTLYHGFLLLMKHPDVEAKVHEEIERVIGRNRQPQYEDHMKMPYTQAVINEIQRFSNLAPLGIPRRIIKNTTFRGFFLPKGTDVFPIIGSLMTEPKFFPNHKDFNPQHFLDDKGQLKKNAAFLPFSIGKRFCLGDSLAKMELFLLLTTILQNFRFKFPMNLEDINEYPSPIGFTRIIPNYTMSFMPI
# Method in brief: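 Compounds first tested in duplicate at 10 uM, then in singleton concentration series up to 20 uM when over threshold. Activity of the recombinant enzyme read by fluorescence at 0.2 h, normalised to acetonitrile vehicle.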
# [13] = target: rat CYP2C11, Cyp2c11 (gene 29277) (UniProt P08683); assay: NVS_ADME_rCYP2C11: NovaScreen (NVS) CYP450-related Enzyme Activity (ADME) Assay for rat CYP2C11 (AID 2283118)
# rat CYP2C11, Cyp2c11 (gene 29277), sequence (P08683 whole entry, looked up): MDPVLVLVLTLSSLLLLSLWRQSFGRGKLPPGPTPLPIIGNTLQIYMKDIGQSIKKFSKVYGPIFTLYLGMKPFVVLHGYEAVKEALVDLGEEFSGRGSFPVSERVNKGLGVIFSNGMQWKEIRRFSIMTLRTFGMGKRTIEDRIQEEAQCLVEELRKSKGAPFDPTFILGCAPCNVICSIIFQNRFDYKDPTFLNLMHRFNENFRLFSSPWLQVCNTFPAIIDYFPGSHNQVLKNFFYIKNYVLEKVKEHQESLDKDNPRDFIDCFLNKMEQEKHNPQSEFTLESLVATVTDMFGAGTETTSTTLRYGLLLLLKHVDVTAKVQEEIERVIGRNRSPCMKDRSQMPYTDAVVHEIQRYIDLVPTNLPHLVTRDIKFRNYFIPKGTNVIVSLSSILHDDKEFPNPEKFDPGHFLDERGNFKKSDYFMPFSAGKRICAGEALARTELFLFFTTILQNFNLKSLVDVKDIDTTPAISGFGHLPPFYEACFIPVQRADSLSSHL
# Method in brief: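 Screened first at 10 uM in duplicate, hits followed by concentration-response. Recombinant rat enzyme activity monitored by fluorescence 0.33 h post-dosing, normalised to acetonitrile negative control.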
# [14] = system: rat CYP2C6, gene 293989; assay: NVS_ADME_rCYP2C6: NovaScreen (NVS) CYP450-related Enzyme Activity (ADME) Assay for rat CYP2C6 (AID 2283120)
# Method in brief: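 Compounds first tested in duplicate at 10 uM, hits (e.g. 30% inhibition) re-run in singleton dose series to a 20 uM top concentration. Enzyme activity of recombinant rat CYP2C6 measured via fluorescent substrate turnover after 1 h; acetonitrile baseline.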
# [15] = system: rat CYP3A1, gene 25642; assay: NVS_ADME_rCYP3A1: NovaScreen (NVS) CYP450-related Enzyme Activity (ADME) Assay for rat CYP3A1 (AID 2283126)
# Method in brief: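 Compounds went first at 10 uM duplicate, then to series with 20 uM maximum. Fluorescence from substrate turnover by the recombinant enzyme was measured 0.5 h post-dosing, inhibition scored against acetonitrile vehicle.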
smiles,measurement,setting,value
Cc1cc(Cc2ccc(N)c(C)c2)ccc1N,AC50,[1],7.05 µM (active)
S=c1[nH]c2ccccc2s1,AC50,[2],7.33 µM (active)
same,AC50,[1],1.92 µM (active)
same,outcome,[3],inactive
same,outcome,[4],inactive
Cc1c(C)c2c(c(C)c1O)CCC(C)(COc1ccc(CC3SC(=O)NC3=O)cc1)O2 (stereo unspecified),outcome,[2],inactive
same,outcome,[5],inactive
O=C1OC(c2ccc(O)cc2)(c2ccc(O)cc2)c2ccccc21,AC50,[2],6.81 µM (active)
same,AC50,[1],0.586 µM (active)
O=C(NS(=O)(=O)/C=C/c1cccs1)c1ccc(F)cc1Br,AC50,[2],4.11 µM (active)
CCc1cc(C2=C(C(=O)O)N(c3ccccc3C(F)(F)F)S(=O)(=O)c3ccccc32)cc2c1OCO2,outcome,[2],inactive
same,AC50,[6],4.98 µM (active)
same,AC50,[1],15.8 µM (active)
same,outcome,[7],inactive
same,AC50,[8],6.05 µM (active)
same,outcome,[4],inactive
CC(=O)OC1CC(C)OC(C)O1 (stereo unspecified),AC50,[2],4.37 µM (active)
same,AC50,[1],15.1 µM (active)
same,outcome,[9],inactive
CC(=O)OCC(COC(C)=O)OC(C)=O,outcome,[6],inactive
Cc1ccc(-c2cc(C(F)(F)F)nn2-c2ccc(S(N)(=O)=O)cc2)cc1,AC50,[2],6 µM (active)
same,outcome,[4],inactive
CN(C)C(=O)NC1(c2ccccc2)CCN(CC[C@@]2(c3ccc(F)c(F)c3)CN(C(=O)c3ccccc3)CCO2)CC1,AC50,[6],5.63 µM (active)
same,outcome,[1],inactive
same,outcome,[3],inactive
same,outcome,[9],inactive
CC(=O)CC(c1ccccc1)c1c(O)c2ccccc2oc1=O (stereo unspecified),outcome,[1],inactive
O=C(N[C@@H](c1ccccc1)[C@@H]1CCCCN1)c1cccc(C(F)(F)F)c1Cl,AC50,[2],3.27 µM (active)
same,outcome,[6],inactive
same,outcome,[1],inactive
same,outcome,[10],inactive
same,outcome,[11],inactive
CCCCCCCCCCCCCCCCO,AC50,[1],12.6 µM (active)
CCN(CC)CCOc1ccc(C(=C(Cl)c2ccccc2)c2ccccc2)cc1,AC50,[2],6.93 µM (active)
same,AC50,[1],2.68 µM (active) [middle of 4 runs]
same,AC50,[12],3.22 µM (active) and 5.8 µM (active)
same,outcome,[12],inactive
same,AC50,[13],6.05 µM (active) and 5 µM (active) and 325 nM (active)
same,AC50,[14],4.06 µM (active) and 3.54 µM (active) and 4.76 µM (active)
same,AC50,[15],6.26 µM (active)
same,AC50,[8],14.7 µM (active)
CCCCC(CC)COP(=O)(OCC(CC)CCCC)OCC(CC)CCCC (stereo unspecified),outcome,[2],inactive
same,outcome,[1],inactive
CC(COCC(C)OC(=O)c1ccccc1)OC(=O)c1ccccc1 (stereo unspecified),AC50,[1],2.27 µM (active)
CSc1ccc(Oc2ccc(S(N)(=O)=O)cc2CN(C)C)cc1C,AC50,[2],4.84 µM (active)
same,AC50,[1],4.05 µM (active)
CC(C)(O)c1ccc(CNC(=O)c2cccnc2Oc2ccc(F)cc2)cc1,AC50,[1],4.26 µM (active)
CC(C)OC(=O)C(C)(C)Oc1ccc(C(=O)c2ccc(Cl)cc2)cc1,outcome,[2],inactive
same,AC50,[1],4.67 µM (active)
CCCCCCC(CCCCCCCCCCC(=O)OCC(COC(C)=O)OC(C)=O)OC(C)=O (stereo unspecified),AC50,[2],1.41 µM (active)
same,AC50,[7],13.7 µM (active)
